Assays:
Assay in all cases: PBM binding z-score (relative to random genomic background probes); higher = stronger binding; sequences stand for … in GC…GCGATTGACAGCGTAGAATGAAGG
[1] = system: FXR:RXRa (NR concentration 270 nM, RXRa partner concentration 90 nM)
In short: (§1)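 For binding z-scores, the reference was random background probes on custom Agilent 4×180K protein-binding microarrays. These arrays were incubated 1 h with ligand-free nuclear receptor dimers in PBS pH 7.4, 2% milk, 0.02% Triton X-100, 1 mM DTT, 0.2 mg/mL BSA and 0.4 mg/ml salmon testes DNA. Fluorescence was scanned after antibody detection of each partner (one per run) and regression-normalized.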

[2] = system: LXRa:RXRa (NR concentration 270 nM, RXRa partner concentration 90 nM)
In short: as §1

[3] = system: LXRa homodimer (NR concentration 270 nM)
In short: as §1

[4] = system: LXRb:RXRa (NR concentration 270 nM, RXRa partner concentration 90 nM)
In short: as §1

[5] = system: LXRb homodimer (NR concentration 270 nM)
In short: as §1

[6] = system: PPARa:RXRa (NR concentration 270 nM, RXRa partner concentration 90 nM)
In short: as §1

[7] = system: PPARg:RXRa (NR concentration 180 nM, RXRa partner concentration 90 nM)
In short: as §1

[8] = system: PPARg:RXRa 270nM:90nM, anti-RXR (NR concentration 270 nM, RXRa partner concentration 90 nM)
In short: as §1

[9] = system: PPARg:RXRa 30nM:10nM, anti-RXR (NR concentration 30 nM, RXRa partner concentration 10 nM)
In short: as §1

[10] = system: PPARg:RXRa 90nM:30nM, anti-RXR (NR concentration 90 nM, RXRa partner concentration 30 nM)
In short: as §1

[11] = system: PPARg:RXRa DBDmut IVT, anti-RXR (DBD mutation: RXRa K156A/R161A, NR concentration 270 nM, RXRa partner concentration 90 nM)
In short: as §1

[12] = system: PPARg:RXRa IVT, anti-PPARg (NR concentration 270 nM, RXRa partner concentration 90 nM)
In short: as §1

[13] = system: PPARg DBDmut:RXRa IVT, anti-PPARg (DBD mutation: PPARg1 K132A/R137A, NR concentration 270 nM, RXRa partner concentration 90 nM)
In short: as §1

[14] = system: PPARg DBDmut IVT, anti-PPARg (DBD mutation: PPARg1 K132A/R137A, NR concentration 270 nM)
In short: as §1

[15] = system: PPARg homodimer (NR concentration 180 nM)
In short: as §1

[16] = system: PXR:RXRa (NR concentration 270 nM, RXRa partner concentration 90 nM)
In short: as §1

[17] = system: PXR homodimer (NR concentration 270 nM)
In short: as §1

[18] = system: RARa:RXR (NR concentration 270 nM, RXRa partner concentration 90 nM)
In short: as §1

[19] = system: RARa homodimer (NR concentration 270 nM)
In short: as §1

[20] = system: RARb:RXRa (NR concentration 270 nM, RXRa partner concentration 90 nM)
In short: as §1

Row | Sequence | PBM binding z-score [1] | PBM binding z-score [2] | PBM binding z-score [3] | PBM binding z-score [4] | PBM binding z-score [5] | PBM binding z-score [6] | PBM binding z-score [7] | PBM binding z-score [8] | PBM binding z-score [9] | PBM binding z-score [10] | PBM binding z-score [11] | PBM binding z-score [12] | PBM binding z-score [13] | PBM binding z-score [14] | PBM binding z-score [15] | PBM binding z-score [16] | PBM binding z-score [17] | PBM binding z-score [18] | PBM binding z-score [19] | PBM binding z-score [20]
1 | TCGAGTAGGTTACCTATGGGGCATTCAGCTTTCT | 0.0442 | 1.74 | -0.775 | 0.927 | -1.31 | 1.24 | 0.475 | 1.01 | 1.17 | 1.17 | 2.71 | 2.51 | -0.176 | -0.57 | -0.445 | 0.0182 | -0.655 | 0.469 | -0.643 | 0.753
2 | TATGCAGGGTCAAAGGCCAGAGTACGAATGTCGA | 7.19 | 5.51 | 1.34 | 4.46 | 0.828 | 6.1 | 7.42 | 6.8 | 4.59 | 6.57 | 1.27 | 3.92 | 0.572 | 0.66 | 2.29 | 4.49 | -0.344 | 6.18 | -0.114 | 4.34
3 | TCATATAGGTAAATCCTAGGTGAAAGTCCGATCT | 0.916 | 0.69 | -0.094 | 0.537 | -0.0667 | 1.47 | 0.85 | 2.16 | 3.66 | 2.72 | 3.48 | 2.8 | 0.825 | 0.675 | -0.358 | 0.68 | 0.175 | 1.11 | 0.51 | 0.592
4 | GATACAGGGTCAGCTGGAGGCCAGAGTATGGAAA | 5.07 | 2.76 | -0.49 | 2.38 | -0.887 | 4.47 | 3.91 | 3.62 | 1.24 | 2.49 | 1.09 | 2.28 | -0.601 | -0.834 | 2.9 | 3.53 | -0.0691 | 5.12 | 0.139 | 4.3
5 | ATCTCTAGGTAGCAAGTTCAGTGAAAGAGAGGAC | 0.337 | 0.333 | 0.238 | 0.0819 | 0.153 | 0.475 | 0.327 | 0.887 | 0.0265 | 0.756 | 0.208 | 0.604 | 0.0162 | 0.501 | 0.437 | 1.22 | 1.35 | 0.324 | 0.221 | 0.981
6 | GGAACGAGGGCATTCGAGTTGATAACATGGCGAT | 1.09 | 1.76 | -0.0799 | 0.415 | -0.451 | 1.56 | 1.3 | 0.636 | -0.0941 | 0.231 | 2.75 | 2.1 | 0.243 | 0.0771 | 0.605 | 4.02 | 1.36 | 0.915 | -0.696 | 1.68
7 | ACTAGCAGGCCAAGGGTCGCTCAAGATTAGTCCG | -0.247 | 0.0805 | -0.567 | 0.0881 | -0.965 | 2.36 | 4.99 | 6.2 | 3.7 | 5.95 | 0.554 | 1.95 | -0.249 | -1.1 | 0.333 | 0.247 | -0.683 | 0.951 | -0.617 | 1.35
8 | CAAACTAGGTCACAGAGGTCAAAGACCGTGCGTA | 7.36 | 6.53 | 6.56 | 5.93 | 1.73 | 6.52 | 10.5 | 8.43 | 6.84 | 8.38 | 8.39 | 9.08 | 7.99 | 2.78 | 5.75 | 6.86 | 10.2 | 7.44 | 2.59 | 5.37
9 | ATCGCTAGGTAAGACTCAGTTCAGTGAAGAACGC | -0.617 | -0.685 | -0.587 | -0.734 | -0.581 | -0.45 | -0.14 | -0.615 | -0.356 | -0.686 | -0.311 | -0.264 | -0.423 | -0.364 | -0.443 | 0.322 | 0.471 | -0.577 | -0.519 | -0.283
10 | GCTATTTGGTCAGTAAAAGGTCACACACCGGTCG | 3.6 | 4.54 | 5.27 | 4.71 | 1.54 | 4.7 | 3.46 | 4.72 | 2.76 | 4.46 | 1.19 | 3.03 | 0.901 | 1.1 | 3.8 | 5.12 | 1.46 | 5.67 | 2.38 | 4.45
11 | GCATTTAGGTAATACAAGGTGAAAGTCCGATTGT | 1.45 | 1.54 | 0.274 | 0.493 | -0.034 | 1.27 | 0.514 | 1.03 | 0.425 | 0.682 | 3.13 | 2.5 | 1.39 | 0.568 | 0.826 | 0.319 | 0.3 | 0.911 | 0.039 | 0.715
12 | ATATGTAGGTTAGCAGGGGTCATTCAGACTAGGC | 5.14 | 5.99 | 4.53 | 5.37 | 1.78 | 5.56 | 6.6 | 5.97 | 3.32 | 5.33 | 6.72 | 6.32 | 3.05 | 2.47 | 4.78 | 6.38 | 2.6 | 6.55 | 2.44 | 3.5
13 | GCGCGGAGGACAAGGTCAGAGCTTTGTCCGTAGA | 1.64 | 1.37 | -0.378 | 1.01 | -1.25 | 2.27 | 0.135 | 1.16 | -0.943 | 0.36 | -0.241 | 0.514 | -1.67 | -1.56 | 0.0737 | 1.5 | -0.325 | 2.13 | -1.01 | 3.4
14 | TCTTGTAGATCAATAGAGGTCAAGAAAGTGCGCT | 3.34 | 5.24 | 3.98 | 4.27 | 1.1 | 4.19 | 1.36 | 3.32 | 3.08 | 3.18 | 1.9 | 2.9 | 1.22 | 0.341 | 1.79 | 5.53 | 1.38 | 4.29 | 0.852 | 3.26
